Screen size: about 370,000 compounds; about 6,800 (1.8%) were called active.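 The calls were made as follows: active = activation above a cutoff set at the mean of all screened compounds plus 3 SD (cut at about 10% in these data); inactive = the rest.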 This excerpt belongs to a sample that is enriched for actives.
Test system: Nuclear hormone receptor DAF-12 (Heterodera glycines), GAL4 fusion
Experiment: H. glycines DAF-12 receptor agonists, primary screen, cell-based, luminescence, HEK293, GAL4 fusion, UAS-luciferase (AID 687014);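 also: 0% = DMSO wells and 100% = sodium butyrate wells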
Settings: HEK293 GAL4-hgDAF12 UAS-luciferase reporter, agonist luminescence; at 6.8 µM; hits give high values; normalized to butyrate control

Row | SMILES | activation
1 | CCOc1ccc(OCc2ccc(C(=O)N(C)c3ccccc3)o2)cc1 | -0.02% (inactive)
2 | Cc1ccc(-n2c(C)cc(C(=O)CSc3nnc4ccccn34)c2C)cc1 | 11.6% (active)
3 | Cc1cccc(N2C(=O)SC(N(CC(=O)O)c3cccc(C)c3)C2=O)c1 (stereo unspecified) | 2.06% (inactive)
4 | Cc1ccc(/C=N/NC(=O)COc2ccccc2-c2ccccc2)cc1 | -6.53% (inactive)
5 | CCC(=O)c1c(CC)c2n3c1=CC[C@H]3CC(Br)C=2 (stereo partly specified) | -0.81% (inactive)
6 | O=C(NCc1cccnc1)c1nc(-c2cccs2)no1 | 4.85% (inactive)
7 | Cn1c(=NC(=O)c2cnccn2)sc2ccccc21 | 9.34% (inactive)
8 | S=C(c1ccc(-c2ccccc2)o1)N1CCCCC1 | 19.9% (active)
9 | COc1ccc(NC(=S)N2N=CCC2c2ccccc2)cc1 (stereo unspecified) | 16.5% (active)
10 | COc1ccnc(NC(=S)N2CCN(c3ncc(C(F)(F)F)cc3Cl)CC2)c1 | 2.05% (inactive)
11 | CC[C@H](C)[C@H]1CNC(=O)C(=O)N1CC1CCN(CCc2ccc(OC)c(OC)c2)CC1 | -1.21% (inactive)
12 | COc1ccc(/C=C2/CCCc3ccccc3C2=O)cc1 | 16.7% (active)
13 | CC(C)n1c(=O)[nH]c2cc(C(=O)Nc3ccccc3)ccc21 | 13.3% (active)
14 | COc1ccc(S(=O)(=O)N(C)C)cc1NC(=O)CSc1ncccn1 | 1.65% (inactive)
15 | O=C(CSC(=S)N1CCOCC1)c1ccccc1 | 10.7% (active)
16 | CCS(=O)(=O)c1ccc(-c2cccc(NC(=O)c3ccc(Br)o3)c2)nn1 | 3.52% (inactive)
17 | CCn1c2ccccc2c2cc(CC(N)=O)ccc21 | -1.01% (inactive)
18 | CN(Cc1ccccc1)C(=O)COC(=O)/C=C/c1ccc2c(c1)OCO2 | -1.56% (inactive)
19 | O=C(NC1CCCCN(Cc2cccc(C(F)(F)F)c2)C1=O)c1ccccc1I (stereo unspecified) | -2.42% (inactive)
20 | N#Cc1ccc(C2N=C(c3ccccc3)NO2)cc1 (stereo unspecified) | 9.37% (inactive)
21 | O=C(NCCOc1ccccc1)c1ccccc1 | 14.6% (active)
22 | CC(C)c1ccc(/C=C2\NC(=O)NC2=O)cc1 | 1.14% (inactive)
23 | CCN(CC(=O)Nc1ccc(C)c(S(=O)(=O)N(C)C)c1)Cc1ccccc1 | 2.76% (inactive)

Row | SMILES | activation
24 | COc1ccc(CN2CCCC(C(=O)c3ccc(Cl)cc3)C2)cc1Cn1cncn1 (stereo unspecified) | -0.88% (inactive)
25 | Cc1ccc(NC(=O)c2oc(=O)c3ccccc3c2-c2ccccc2)c(C)c1 | 2.59% (inactive)
26 | Cc1ccc(C)c(CN2CCC(CNC(=O)C3CCCN(c4ncnc5c4nc4n5CCCCC4)C3)CC2)c1 (stereo unspecified) | -0.85% (inactive)
27 | Cn1cc[n+](C)c1COc1ccc(C=O)cc1 | 1% (inactive)
28 | Cc1cc(Br)ccc1NC(=S)NC1CCCC1 | 1.25% (inactive)
29 | Cc1ccc(C2NC(C(=O)O)CS2)cc1 (stereo unspecified) | -0.05% (inactive)
30 | CC(NS(=O)(=O)c1ccc(Cl)cc1)C(=O)Nc1ccc2c(c1)OCCO2 (stereo unspecified) | 1.96% (inactive)
31 | O=C(CSc1nnc(COc2ccccc2)n1Cc1ccco1)c1ccc2ccccc2c1 | -0.51% (inactive)
32 | Cc1ccnc(NC(=O)CNC(=O)c2ccccc2)c1 | 2.39% (inactive)
33 | Fc1ccc2cnc(-c3ccccc3)cc2c1 | 15.4% (active)
34 | Cc1cccc(CN2CCN(C3CN(Cc4cn(Cc5cc(C)cc(C)c5)nn4)S(=O)(=O)C3)CC2)c1 (stereo unspecified) | -3.8% (inactive)
35 | O=C(NCCc1csc(-c2ccccc2)n1)c1ccccc1F | -3.44% (inactive)
36 | COC1=C[C@H](C(=O)NCCNC(C)=O)[C@H](C)[C@@H](c2ccccc2)CC1=O | -1.27% (inactive)
37 | Cc1ccc(-c2noc(-c3ccccc3C(=O)NCC3CCCO3)n2)cc1 (stereo unspecified) | 3.26% (inactive)
38 | CCOc1ccc(Oc2c(Cl)cnn(-c3ccc(C)cc3)c2=O)cc1 | 1.52% (inactive)
39 | Cc1nonc1NC(=O)c1oc2ccccc2c1C | 4.37% (inactive)
40 | COc1ccc2nc(SCc3ccccc3)nc(C)c2c1 | 16.3% (active)
41 | CNc1cncc(-c2ccc(NS(C)(=O)=O)cc2)n1 | 20.8% (active)
42 | O=C(Cn1c(N2CCN(C/C=C/c3ccccc3)CC2)nc2ccccc21)c1ccccc1 | -0.26% (inactive)
43 | CC1C/C(=N/NC(=O)c2cccs2)CC(C)(C)C1 (stereo unspecified) | 14% (active)
44 | O=C(NC1CC1)c1ccc(-c2ccccc2)cc1 | 9.69% (inactive)
45 | COC(=O)Cc1nnn2c1[C@H](C)[C@@H](OC)c1cc(Br)ccc1-2 | 3.49% (inactive)
46 | O=C(CCc1nnc(CCCCc2ccccc2)o1)NC(c1cccnc1)C(F)(F)F (stereo unspecified) | 1.64% (inactive)

Row | SMILES | activation
47 | COc1ccc(NC(=O)CC2COc3ccccc3O2)c(OC)c1 (stereo unspecified) | 1.72% (inactive)
48 | CCCCN1CCN(C(=O)c2ccc3c(c2)NC(=O)C(C)(C)O3)CC1 | 1.81% (inactive)
49 | Cc1nn(-c2ccccc2)c2c1C(c1cccc([N+](=O)[O-])c1)N(c1ccccc1)C(=O)N2 (stereo unspecified) | 2.5% (inactive)
50 | OC(CCl)CCl | 2.07% (inactive)
51 | O=C(CSc1nnc2ccccn12)c1ccccc1 | 8.56% (inactive)
52 | Cc1cccc(-n2c(O)c(C=Nc3ccccc3N)c(=O)[nH]c2=O)c1 | 14.9% (active)
53 | NC(=O)c1c(NC(=O)CSc2nnc(-c3ccco3)n2N)sc2c1CCCC2 | 0.59% (inactive)
54 | C/C=C/c1ccc(OCCOc2ccc(C=O)cc2OC)c(OC)c1 | 1.06% (inactive)
55 | Cc1ccccc1C(=O)N[C@H](C(=O)N1CCC[C@H]1C(=O)NCc1ccccc1)C(C)C | -1.35% (inactive)
56 | COc1ccc(C2=NN(C(=O)c3ccccc3C(=O)O)C(c3ccccc3O)C2)cc1 (stereo unspecified) | 16.4% (active)
57 | Cc1ccc(Cn2cc(CN3[C@@H](CC(C)C)COc4ccc(Cl)cc4S3(=O)=O)nn2)cc1 | 0.41% (inactive)
58 | CCOC(=O)[C@]12CCCCC/C=C\1N(Cc1ccc(OC)cc1)C(=O)[C@H]2CC(=O)NCc1ccc(C)o1 | -1.27% (inactive)
59 | CC(=O)NC(c1cccc(F)c1)c1nc(-c2cccc(F)c2)cs1 (stereo unspecified) | 1.2% (inactive)
60 | O=C(NCC1COc2ccccc2O1)c1ccc(NC(=O)c2cc(F)ccc2F)cc1 (stereo unspecified) | -2.39% (inactive)
61 | CCCCCCCCNS(=O)(=O)/C=C/c1cc(C)ccc1CNC(=O)OC(C)(C)C | 0.08% (inactive)
62 | Cc1cccc(Cn2cnc3c(N)c(C)c(C)cc32)c1 | -4.28% (inactive)
63 | O=C(O)C1CC=CCC1C(=O)NCCc1ccccc1 (stereo unspecified) | -1.34% (inactive)
64 | COCc1[nH]nc2c1C(c1ccccc1)N(c1ccccc1)C2=O (stereo unspecified) | 0.79% (inactive)
65 | OCC[C@H]1C[C@@H](O)[C@H](O)[C@]2(OCCCc3ccccc32)O1 | -1.3% (inactive)
66 | Cc1ccc(C(=O)O/N=C(\N)c2ccccn2)cc1Cl | 4.09% (inactive)
67 | Cc1ccc(NC(=S)NNC(=O)CSc2nnc(SCc3ccccc3Cl)s2)cc1 | 2.13% (inactive)
68 | COC(=O)[C@H](Cc1ccccc1)NC(=O)Nc1ccc(S(N)(=O)=O)cc1 | -0.11% (inactive)
69 | O=C(Nc1nnc(C2CC2)s1)c1ccccn1 | 12.5% (active)

Row | SMILES | activation
70 | N#CC1=C(N)N(c2ccc(F)cc2)C(=O)C1 | -1.83% (inactive)
71 | COc1ccc2c(C(C)c3ccc(N)cc3)cn(C)c2c1 (stereo unspecified) | 0.29% (inactive)
72 | CCOC(=O)C1CCN(C(=O)C(C)(C)NC(=O)Nc2ccc(F)c(F)c2)CC1 | -0.28% (inactive)
73 | O=C(CSc1nnc(-c2ccccc2)n1Cc1ccco1)Nc1ccccc1-c1ccccc1 | 0.11% (inactive)
74 | C=CCN1C(=O)[C@@H](CC(=O)N2CCN(C(=O)OCC)CC2)[C@]2(C(=O)OCC)CCCCC/C=C/12 | -0.26% (inactive)
75 | COC(=O)c1ccccc1-n1cc(COC(=O)NCCc2ccccc2)nn1 | 0.71% (inactive)
76 | COc1ccc(C(=O)NCC[N+](C)(C)C)cc1 | -0.85% (inactive)
77 | O=C(COC(=O)c1ccco1)NCc1ccc(Cl)cc1 | 10.8% (active)
78 | COc1ccc(C(=O)C2CCCN(C(=O)c3cc(C)on3)C2)cc1F (stereo unspecified) | -1.33% (inactive)
79 | c1cncc(CNc2ccnc(-c3ccc4c(c3)OCO4)n2)c1 | 8.09% (inactive)
80 | CCS(=O)(=O)N1Cc2ccccc2CC1C(=O)Nc1nc2ccc(F)cc2s1 (stereo unspecified) | 10.2% (inactive)
81 | CN1CCN(S(=O)(=O)c2ccc(NC(=O)c3ccco3)cc2)CC1 | 3.6% (inactive)
82 | Cc1cc(=O)[nH]c(SCC(=O)Nc2ccc(F)cc2F)n1 | 2.35% (inactive)
83 | CCSc1nsc(NC(=O)Nc2cccc(C(C)=O)c2)n1 | 8.65% (inactive)
84 | Cc1ccc(CCNC(=O)c2ccc3nc4ccccc4c(=O)n3c2)cc1 | 3.9% (inactive)
85 | CS(=O)(=O)N1CCc2cc(C(=O)Nc3ccccc3)ccc21 | 2.16% (inactive)
86 | O=[N+]([O-])c1cc(S(=O)(=O)N2CCCC2)ccc1NN=C1CCCC1 | 15.3% (active)
87 | CC(C)(C)C(c1nc2ccccc2[nH]1)n1c(Cc2csc3ccccc23)nc2ccccc21 (stereo unspecified) | 6.72% (inactive)
88 | Cc1ccc(C(=O)NNC2=Nc3cc([N+](=O)[O-])ccc3OC2)cc1 | 4.07% (inactive)
89 | C=CCN(C)CC#Cc1ccccc1 | -1.36% (inactive)
90 | Cc1cccc(NC(=O)c2ccc3ccccc3n2)n1 | 14.8% (active)
91 | CC(=O)Nc1cccc(C(=O)OCC(=O)c2ccc3c(c2)OCO3)c1 | 17.4% (active)
